According to the supplement of paper PMC6555819:

tested on: VDR:RXRa (NR concentration 270 nM, RXRa partner concentration 90 nM); assay: PBM binding z-score (relative to random genomic background probes); higher = stronger binding; sequences stand for … in GC…GCGATTGACAGCGTAGAATGAAGG
Procedure: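 Protein-binding microarray (Agilent 4x180K custom design, double-stranded 60-nt probes: 5' GC cap, 34-nt variable region, 24-nt constant primer region; full probe sequence given). Purified or IVT nuclear receptor:RXRα heterodimers (3:1 NR:RXRα, mostly 270:90 nM) or homodimers were incubated for 1 h in PBS with 2% milk and no ligand, then detected with Alexa488 antibodies. Fluorescence from o1-orientation probes (~5 replicates averaged) was converted to z-scores against 500 random hg19 background probes. Variable regions are seed direct-repeat (DR0–DR5) sites, all their single-nucleotide variants and half-site ablations.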

Sequence	PBM binding z-score
GCTGATAGGTCAGGTTGGTCAGCTAACGGGTACG	1.58
CCTTACGTGTCACTCCAGGTTATAGCATCGGAGT	1.33
ATCTCTAGGTAAAGATAGTTCAGTGAGTGCAAAT	5.05
CTAGAAAGGTCGTGCTCAGGTGAGTATACCAAAC	3.1
GCTATTAGTTGTAAGGGCAACCGAATGATTCTCG	0.148
TCATATAGGTAGACAGGTGAAAGTCCGTAAGTTA	0.905
TCTCGGAGTACACGAAGGTCAGAGCTTTCCAGAG	2.27
TCCAGTAGGTTAGGGGCATTCAGAATGGCGTCGA	0.702
ACTAGCAGGTCAAGTTTGGGTCACTCAAACAAAG	4.68
TAGCCTAGGTCCGATCGGGCCAGTATACGCTATA	-0.91
CCTACTGAGCCAAAAAGGTCATTGATGCCGATAA	4.58
AGTCAAAGTTCACCAGGTAACGTAAGATTCAGCT	4.61
CCGACTGGGGCAAGGTTACCCTAACGCACAGCCA	0.016
TCTAGTTGGGCACGGAGGTCACACACGACGGGTA	4.08
TCAGACAGGTGAAGGCAACTCAGGTACGCAGTCG	0.552
ATCTCTAGGTAAGAATCAGTTCAGTGAAGAACGC	0.845
TCATATAGGTAAAAGGTGAATGTCGGTGTGGTAA	1.44
AGAATGAGGTTATTAAGATCAGGGCATTGCGGTC	3.01
ATCGAAAGGTAGTGAGGTGAGTATACAGAAAGGC	-0.165
GCTGCTAGGTCAGATTGGTCAGCTAACGGGTACG	0.624

Sequence	PBM binding z-score
GCCAGTTGGTCAGTAAAAGGTCACACACCGGTCG	3.94
TCATATCGGTAAAAGGTGAAAGTCGGTGTGGTAA	1.54
TAGCCTAGGTCATGCTGGCCAGTATAGTGTCGGC	2.04
GCGACTGGGGCATCAGCAAGTTACCATAACTTAA	-0.37
TAGCCTAGGTCATGTGCCAGTATACCACGCGAAC	2.35
GCGACTGGGGCAAAGCCGGTTACCATAAGGTTGG	-0.76
CGAACTGGGTCAGAACAGGACAGTGAAGGATGAT	0.685
GCAGACAGGTAAAACGCAGGTAACTCAGGGTGGC	-0.484
TAGCCAAGGTCATGGGCCAGTATACCACGCGAAC	4.51
GCTAGTTGGTCAGTAAAAGGTCACACCCCGGTCG	3.83
TCGATTAGTTGAAGGGCAACCGACGAGTCCGTTT	0.389
TGAATGACGTTATAAGATCAGGGAACGTTGCAAA	0.104
TCTATTAGTTGAAGGCCAACCGACGAGTCCGTTT	1.02
ATATGTAGGGTATCGGGTCATTCAGTTTGCGCAT	5.05
ATATGTAGGTTATCGGGTCATTAAGTTTGCGCAT	6.04
CCTACTGGGCTAAAGGTCATTGATTCCAATGCTC	4.38
TATACAGGGTCAAAGTCCAGAGTACGAATGTCGA	5.09
CGAAGGAGGGCATGAGTTGATAGCAAATGCCGAT	0.513
TCATATAGGTACATGCTAGGTGAAAGTCCGATCT	0.884
GGAACGACGGCAAGTTGATAGCAGAGTTTGATGG	-0.532
